# Results: the supplement of paper PMC9254222
# The full ranking holds about 1,100 compounds; the median of “Renilla luciferase signal (cell health) relative to plate median” is about 0.97, and the highest 2% start at about 1.6. The full list was thinned out, with the highest values kept by preference.
# Tested on: HEK293T (UBE3A T485A transfected, BAR Wnt reporter)
# Experiment: Renilla luciferase signal (cell health) relative to plate median (fold (linear ratio)); higher = higher Renilla signal
# Conditions: 24 h
# Procedure, shortened: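 Wnt activity (firefly/Renilla ratio) and cell health (raw Renilla) were read with Dual-Glo luciferase and median-centred plate by plate. HEK293T cells, at 4500 cells/well in white 384-well plates with DMEM plus 10% FBS at 37°C and 5% CO2, carried a transfected BAR firefly luciferase Wnt reporter, TK-Renilla and an expression plasmid. The chemicals were applied by robot at 0.01–100 uM for 24 h, beginning four hours after transfection, and results were averaged across four biological replicates.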
Structure (SMILES),Renilla luciferase signal (concentration: 0.01 uM),Renilla luciferase signal (concentration: 0.1 uM),Renilla luciferase signal (concentration: 1 uM),Renilla luciferase signal (concentration: 10 uM),Renilla luciferase signal (concentration: 100 uM)
O=C(NC(=O)c1c(F)cccc1F)Nc1cc(Cl)c(OC(F)(F)C(F)F)c(Cl)c1 [Hexaflumuron],–,0.601,0.604,0.441,0.493
"c1nc[nH]n1 [1H-1,2,4-Triazole]",–,0.873,0.956,0.885,1.12
C[Si](Cn1cncn1)(c1ccc(F)cc1)c1ccc(F)cc1 [Flusilazole],1.03,1.08,1.03,0.986,0.258
CC(C)(C)c1ccc(CSc2cnn(C(C)(C)C)c(=O)c2Cl)cc1 [Pyridaben],1.05,0.947,0.477,0.233,0.172
CSC(C)(C)C=NO [Aldicarb oxime],–,1.13,1.06,1.24,1.09
CNC(=O)N(C)c1nnc(C(C)(C)C)s1 [Tebuthiuron],1.19,0.795,1.02,0.738,1.26
NC1=NC(O)C2C3OC4(O)OC(C(O)C2(N1)C4O)C3(O)CO (stereo unspecified) [Tetrodotoxin (TTX)],1.02,0.976,0.904,1.03,2.57
CNc1cnn(-c2cccc(C(F)(F)F)c2)c(=O)c1Cl [Norflurazon],1.06,0.78,0.77,0.879,1.28
COCCOCCO [Diethylene glycol monomethyl ether],–,1.01,0.991,1.01,1.32
CSC(=O)c1c(C(F)F)nc(C(F)(F)F)c(C(=O)SC)c1CC(C)C [Dithiopyr],0.664,0.813,0.927,0.835,1.14
CCCCC(CC)COC(=O)c1ccc(C(=O)OCC(CC)CCCC)c(C(=O)OCC(CC)CCCC)c1 (stereo unspecified) [Tris(2-ethylhexyl) trimellitate],–,0.879,0.991,0.972,1.2
CCSC(=O)N1CCCCCC1 [Molinate],0.998,0.899,0.905,1.04,1.8
"O=C([O-])C(F)(F)C(F)(F)C(F)(F)C(F)(F)C(F)(F)C(F)(F)C(F)(F)F.[NH4+] [PFOA, ammonium salt]",–,0.839,0.971,0.797,0.224
COP(=S)(OC)SCN1C(=O)c2ccccc2C1=O [Phosmet],–,0.82,0.838,0.713,0.82
CNC(=O)CSP(=S)(OC)OC [Dimethoate],1.22,0.985,0.987,1.12,1.67
COc1cccc(C(=O)NN(C(=O)c2cc(C)cc(C)c2)C(C)(C)C)c1C [Methoxyfenozide],1.37,1.1,1.05,1.04,0.685
COP(N)(=O)SC (stereo unspecified) [Methamidophos],1.08,0.989,1.14,1.04,2.27
Cc1nc(N(C)C)nc(OC(=O)N(C)C)c1C [Pirimicarb],1.09,1.09,1.1,1.21,2.4
CC(C)(C)C(=O)C(Oc1ccc(Cl)cc1)n1cncn1 (stereo unspecified) [Triadimefon],1.42,0.867,0.961,1.05,0.777
CC(C)N(C(=O)SCC(Cl)=C(Cl)Cl)C(C)C [Tri-allate],1.05,1.11,1.06,1.06,1.76
CCOP(=S)(OCC)Oc1ccc2c(C)c(Cl)c(=O)oc2c1 [Coumaphos],1.01,1.11,1,1.04,0.717

Structure (SMILES),Renilla luciferase signal (concentration: 0.01 uM),Renilla luciferase signal (concentration: 0.1 uM),Renilla luciferase signal (concentration: 1 uM),Renilla luciferase signal (concentration: 10 uM),Renilla luciferase signal (concentration: 100 uM)
CN1COCN(Cc2cnc(Cl)s2)C1=N[N+](=O)[O-] [Thiamethoxam],1.14,1.09,1.1,0.959,2.15
Clc1ccc(C(c2ccc(Cl)cc2)C(Cl)(Cl)Cl)cc1,–,0.841,0.863,0.92,0.995
CC1COC(Cn2cncn2)(c2ccc(Oc3ccc(Cl)cc3)cc2Cl)O1 (stereo unspecified) [Difenoconazole],1.03,1.07,0.923,0.485,0.152
COc1cc(Cl)c(OC)cc1Cl [Chloroneb],0.913,0.991,1.07,1.06,1.91
COc1cc2c(c(OC)c1OC)-c1ccc(OC)c(=O)cc1[C@@H](NC(C)=O)CC2 [Colchicine],–,0.0537,0.036,0.0452,0.0414
Brc1ccc(Oc2ccccc2)cc1 [p-Bromodiphenyl ether],–,0.896,0.914,0.837,0.987
CCCN(CCC)c1c([N+](=O)[O-])cc(C(F)(F)F)cc1[N+](=O)[O-] [Trifluralin],1.09,1.16,1.12,1.13,1.59
Clc1ccc(C(Cl)(Cl)Cl)cc1 [4-Chlorobenzotrichloride],–,0.548,0.799,0.652,0.663
O=[As][O-].[Na+] [Sodium arsenite],0.746,0.622,0.288,0.0446,0.0136
O=C(Nc1ccccc1)c1ccccc1I [Benodanil],–,0.942,0.924,0.913,0.739
CCC(CC)Nc1c([N+](=O)[O-])cc(C)c(C)c1[N+](=O)[O-] [Pendimethalin],0.981,0.996,0.843,1.02,0.801
OC(c1ccc(Cl)cc1)(c1cncnc1)c1ccccc1Cl (stereo unspecified) [Fenarimol],1.21,0.875,0.953,0.942,0.199
O=C(O)CNCP(=O)(O)O [Glyphosate],0.796,0.874,0.905,1.07,2.5
"Nc1ccc(Cc2ccc(N)cc2)cc1 [4,4'-Methylenedianiline]",–,0.803,0.812,0.825,0.725
"COc1cc(-c2ccc(N)c(OC)c2)ccc1N.Cl.Cl [3,3'-Dimethoxybenzidine dihydrochloride]",–,0.847,0.823,0.799,0.158
CCC1(c2ccccc2)C(=O)N=C([O-])NC1=O.[Na+] (stereo unspecified) [Phenobarbital sodium],–,0.831,0.817,0.777,0.914
O=[N+]([O-])c1ccccc1 [Nitrobenzene],–,0.931,0.977,0.817,0.932
O=C1C2(Cl)C3(Cl)C4(Cl)C(Cl)(Cl)C5(Cl)C3(Cl)C1(Cl)C5(Cl)C24Cl (stereo unspecified) [Kepone],–,1.03,0.982,1,1.33
N#CN [Cyanamide],0.837,0.715,0.775,0.84,1.25
CNC(=O)Oc1ccccc1OC(C)C [Propoxur],0.908,0.899,0.869,0.843,1.18
"CCC12COCN1COC2 [5-Ethyl-1-aza-3,7-dioxabicyclo[3.3.0]octane]",–,0.93,1.08,1.1,1.35

Structure (SMILES),Renilla luciferase signal (concentration: 0.01 uM),Renilla luciferase signal (concentration: 0.1 uM),Renilla luciferase signal (concentration: 1 uM),Renilla luciferase signal (concentration: 10 uM),Renilla luciferase signal (concentration: 100 uM)
CCCCC(CC)COC(=O)c1ccccc1C(=O)OCC(CC)CCCC (stereo unspecified) [Di(2-ethylhexyl) phthalate],1.26,1.13,1.01,1.11,0.496
CSc1nc(NC(C)C)nc(NC(C)C)n1 [Prometryn],1.14,1.03,0.973,1.01,0.989
c1ccc(OP(Oc2ccccc2)Oc2ccccc2)cc1 [Triphenyl phosphite],–,1.06,1.18,1.24,1.16
[Na+].[O-][Cl+][O-] [Sodium chlorite],–,1.07,0.996,1.06,1.34
"Nc1ccc(Cl)cc1N [4-Chloro-1,2-diaminobenzene]",–,1.05,0.965,0.612,0.0486
NCCO.O=C(O)c1nc(Cl)ccc1Cl [Clopyralid-olamine],1.41,1.18,1.06,1.2,1.53
[Cl-].[Cl-].[Hg+2] [Mercuric chloride],–,0.533,0.402,0.153,0.0217
CC(C)(O)C(=O)Nc1ccc([N+](=O)[O-])c(C(F)(F)F)c1 [Hydroxyflutamide],–,0.949,0.928,0.775,0.129
CCOP(=O)(OCC)Oc1nc(Cl)c(Cl)cc1Cl [Chlorpyrifos oxon],0.952,1.24,1.07,0.919,0.0737
CS/C(C)=N/OC(=O)N(C)SN(C)C(=O)O/N=C(\C)SC [Thiodicarb],1,0.646,0.895,0.91,0.0128
CCC[CH2][Sn]([Cl])([CH2]CCC)[CH2]CCC [Tributyltin chloride],–,0.598,0.574,0.235,0.0217
COCc1cnc(C2=NC(C)(C(C)C)C(=O)N2)c(C(=O)O)c1 (stereo unspecified) [Imazamox],0.649,0.799,0.965,0.977,2.3
CCCCNC(=O)OCC#CI [3-Iodo-2-propynyl-N-butylcarbamate],0.922,0.986,0.947,0.822,0.0151
O=[N+]([O-])/N=C1\NCCN1Cc1ccc(Cl)nc1 [Imidacloprid],0.993,1.11,0.934,0.949,1.15
Cc1ccn2nc(S(=O)(=O)Nc3c(F)cccc3F)nc2n1 [Flumetsulam],0.963,1.07,0.959,1.07,1.67
CC(Cc1ccc(OCC(=O)O)cc1)NCC(O)c1csc(C(F)(F)F)n1 (stereo unspecified),–,0.796,0.849,0.912,1.28
CC(C)OC(=O)Nc1cccc(Cl)c1 [Chlorpropham],0.728,0.618,0.828,0.81,0.766
"COc1cc(-c2ccc(N)c(OC)c2)ccc1N [3,3'-Dimethoxybenzidine]",–,0.89,0.92,0.684,0.388
"CC(C)(c1ccccc1)c1ccc(O)c(C(C)(C)c2ccccc2)c1 [2,4-Bis(1-methyl-1-phenylethyl)phenol]",–,0.856,0.888,1.05,1.14
"O=[N+]([O-])c1ccc(O)c([N+](=O)[O-])c1 [2,4-Dinitrophenol]",–,1.15,1.11,0.966,0.305
CCC(C)c1ccc(O)cc1 (stereo unspecified) [4-(Butan-2-yl)phenol],–,1.03,1.04,0.967,1.21
